From PubChem BioAssay (NCATS)
Values joined by “and” are separate entries in the source; they are usually repeats but may differ in a detail not shown here. Equal entries are not always repeated. Records with an inconclusive call do not appear. Active and inactive are the calls of the source. Unless noted, calls follow the shape of the dose curve; as a rule, active = well fitted curve in the direction sought with a large enough effect; inconclusive = small, poorly fitted or top-dose-only effect, or another doubt; inactive = no such curve, though single readings can be large; an effect the other way counts as inactive or inconclusive.

How the values were obtained:
[1] = target: Tyrosine-protein kinase Yes (Homo sapiens) (UniProt P07947); assay: qHTS for small molecule inhibitors of Yes1 kinase: Primary Screen (AID 686947); also: nearly all actives have a fitted effect of over 60% in size; also: potency is read from the fitted curve at half-maximal effect
Tyrosine-protein kinase Yes (Homo sapiens), sequence (P07947 whole entry, looked up): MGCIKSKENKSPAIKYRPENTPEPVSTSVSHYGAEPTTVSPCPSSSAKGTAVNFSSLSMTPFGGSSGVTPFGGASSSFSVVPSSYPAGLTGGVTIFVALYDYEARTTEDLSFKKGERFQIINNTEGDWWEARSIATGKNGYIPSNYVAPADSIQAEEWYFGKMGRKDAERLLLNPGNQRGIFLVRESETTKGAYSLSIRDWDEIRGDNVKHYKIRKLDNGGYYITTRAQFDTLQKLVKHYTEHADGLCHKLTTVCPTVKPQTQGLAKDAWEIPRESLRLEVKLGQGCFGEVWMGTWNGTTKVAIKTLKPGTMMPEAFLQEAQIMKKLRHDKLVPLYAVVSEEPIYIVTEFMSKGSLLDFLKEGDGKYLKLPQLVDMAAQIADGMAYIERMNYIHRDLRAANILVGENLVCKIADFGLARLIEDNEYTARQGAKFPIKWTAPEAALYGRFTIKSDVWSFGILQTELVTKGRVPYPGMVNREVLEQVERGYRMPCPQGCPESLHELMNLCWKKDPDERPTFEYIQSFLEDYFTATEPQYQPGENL
Summary of the method: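 Yes1 (4 nM) preincubated 20 min with compound, then 60 min room-temperature reaction with 0.1 mM ATP and 0.3 mg/mL poly(E4Y) in pH 7.5 Tris, 10 mM MgCl2. ADP measured by ADP-Glo luminescence, normalised to enzyme/no-enzyme controls.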

[2] = qHTS for small molecule inhibitors of Yes1 kinase: Counter Assay (AID 686950);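 also: no kinase present so only ADP-Glo detection of a fixed ADP amount is tested; luminescence from ADP-Glo reporting ADP in a fixed ATP and ADP mixture; series mostly up to about 77 µM; 0% = DMSO wells with ATP plus ADP and -100% = ATP-only wells without ADP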
Summary of the method: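 Enzyme-free detection counter-screen: compounds preincubated 20 min in buffer, then 0.08 mM ATP plus 0.02 mM ADP added for 60 min at room temperature; ADP-Glo luminescence. Buffer 50 mM Tris pH 7.5, 10 mM MgCl2, 150 mM NaCl; normalized to ATP+ADP and ATP-only controls.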

[3] = qHTS assay for small molecule activators of the nuclear factor-kappa B (NF-kB) signaling pathway (AID 651749; active = well fitted activation curve with a large enough effect in the signal ratio; the % refers to the signal ratio; also: series mostly up to about 77 µM; % of control where 0% means no effect); settings: NF-kB-bla ME-180 cells, beta-lactamase FRET ratio, 16 h; hits give high values
Summary of the method: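 NF-kB-bla ME-180 cells carrying a beta-lactamase reporter under an NF-kB response element, 2,000 cells/well, exposed to compound for 16 hr at 37C; FRET-based beta-lactamase fluorescence read-out of pathway activation.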

[4] = qHTS assay for environmental chemicals that activate the Aryl hydrocarbon Receptor (AhR) signaling pathway (AID 651777); settings: 1A2-DRE human hepatoma cells, luciferase, 24 h; hits give high values; also: % of control where 0% means no effect; nearly all actives have a fitted effect of over 15% in size
Summary of the method: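 Stable CYP1A2 promoter/DRE-luciferase human hepatoma line treated 24 hr; One-Glo luminescence, 30 min RT.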

[5] = target: Peroxisome proliferator-activated receptor alpha (Homo sapiens) (UniProt Q07869); assay: qHTS assay for small molecule agonists of the peroxisome proliferator-activated receptor alpha (PPARalpha) signaling pathway (AID 651778); settings: PathHunter PPARalpha complementation, chemiluminescence, 6 h; hits give high values; also: % of control where 0% means no effect
Peroxisome proliferator-activated receptor alpha (Homo sapiens), sequence (Q07869 whole entry, looked up, the tested form may be a part): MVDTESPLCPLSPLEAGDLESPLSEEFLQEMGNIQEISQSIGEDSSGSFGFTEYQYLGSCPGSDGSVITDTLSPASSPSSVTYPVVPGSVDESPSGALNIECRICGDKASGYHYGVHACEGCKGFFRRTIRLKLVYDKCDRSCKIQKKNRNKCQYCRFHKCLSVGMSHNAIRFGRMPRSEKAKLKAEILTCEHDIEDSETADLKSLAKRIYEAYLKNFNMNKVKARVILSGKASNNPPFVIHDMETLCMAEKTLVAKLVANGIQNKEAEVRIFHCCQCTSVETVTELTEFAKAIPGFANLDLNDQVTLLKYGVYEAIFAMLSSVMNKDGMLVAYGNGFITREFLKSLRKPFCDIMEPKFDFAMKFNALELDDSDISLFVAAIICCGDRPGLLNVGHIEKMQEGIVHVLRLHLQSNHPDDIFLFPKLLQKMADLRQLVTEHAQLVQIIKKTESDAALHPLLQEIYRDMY
Summary of the method: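 Enzyme-fragment complementation assay in which ligand-bound PPARalpha translocates and forms an active enzyme that generates chemiluminescence. Cells were plated overnight, exposed to compound for 6 hr at 37 C, and then given detection reagent for 60 min at room temperature.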

[6] = qHTS for compounds that reverse cellular toxicity of Amyloid beta (A-beta) peptide in yeast: LOPAC Validation Assay (AID 720559);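 also: plate controls were DMSO for no effect and equimolar ferric chloride plus clioquinol rescue for full effect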
Summary of the method: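 Rescue of A-beta toxicity was scored as yeast growth by 600 nm absorbance after 48 hr at 30 C with compound. Normalization used DMSO (negative) and equimolar ferric chloride plus clioquinol (positive).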

[7] = qHTS for Activators of Parkin Expression: LOPAC Validation Assay (FLuc Reporter) (AID 720573;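 also: 0% = DMSO and 100% = positive control compounds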)
Summary of the method: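 FLuc signal from Parkin-promoter coincidence reporter neuronal cells, normalized to DMSO and positive control (100%). Cells (1,500/well) pre-incubated 24 h, then exposed to LOPAC compounds in 7-point dose response for 24 h at 37 C, 5% CO2.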

[8] = qHTS assay for small molecule agonists of the antioxidant response element (ARE) signaling pathway measured by Nrf2-dependant transcriptional activity (AID 720636; active = well fitted curve in the direction sought with a large enough effect in the repeat runs; an effect the other way counts as inactive or inconclusive;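 also: HepG2 cells with an ARE-driven luciferase reporter; % of control where 0% means no effect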)
Summary of the method: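 Reporter gene assay, HepG2 ARE-luc: 16 hr compound, 37 C, 5% CO2; read-out luciferase luminescence.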

[9] = qHTS assay for small molecule antagonists of the retinoid-related orphan receptor gamma (ROR-gamma) signaling pathway - cell viability counter screen (AID 720652; active = well fitted curve in the direction sought with a large enough effect in the repeat runs; an effect the other way counts as inactive or inconclusive;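 also: series mostly up to about 92 µM; compound exposure lasted 16 hr before ATP read; % is scaled to controls: 0 for no effect and ±100 for the full control effect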)
Summary of the method: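 Luminescence from CellTiter-Glo after 30 min at room temperature reported cellular ATP as the cytotoxicity measure. Cells were the CHO reporter line with doxycycline-induced ROR-gamma expression, exposed to compound for 16 hr at 37 C.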

[10] = target: T1, Hexokinase-4 (Homo sapiens) + Glucokinase regulatory protein (Homo sapiens) (UniProt P35557+Q14397); assay: qHTS assay for inhibitors of recombinant human GCK-GKRP interaction: Diaphorase-coupled assay (AID 743205)
T1 sequence (P35557 whole entry, looked up): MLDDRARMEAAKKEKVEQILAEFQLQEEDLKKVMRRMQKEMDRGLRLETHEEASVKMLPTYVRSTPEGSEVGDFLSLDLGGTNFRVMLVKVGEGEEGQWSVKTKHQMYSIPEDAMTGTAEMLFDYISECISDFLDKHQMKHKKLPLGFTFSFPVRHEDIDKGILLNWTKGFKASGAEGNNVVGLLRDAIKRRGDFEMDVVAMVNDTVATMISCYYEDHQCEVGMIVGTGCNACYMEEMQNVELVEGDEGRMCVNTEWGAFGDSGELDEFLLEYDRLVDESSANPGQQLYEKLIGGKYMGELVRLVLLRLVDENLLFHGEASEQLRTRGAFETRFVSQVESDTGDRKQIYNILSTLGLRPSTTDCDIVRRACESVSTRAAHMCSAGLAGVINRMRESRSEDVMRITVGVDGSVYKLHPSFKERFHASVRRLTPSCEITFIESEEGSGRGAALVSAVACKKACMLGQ
T1 sequence (Q14397 whole entry, looked up): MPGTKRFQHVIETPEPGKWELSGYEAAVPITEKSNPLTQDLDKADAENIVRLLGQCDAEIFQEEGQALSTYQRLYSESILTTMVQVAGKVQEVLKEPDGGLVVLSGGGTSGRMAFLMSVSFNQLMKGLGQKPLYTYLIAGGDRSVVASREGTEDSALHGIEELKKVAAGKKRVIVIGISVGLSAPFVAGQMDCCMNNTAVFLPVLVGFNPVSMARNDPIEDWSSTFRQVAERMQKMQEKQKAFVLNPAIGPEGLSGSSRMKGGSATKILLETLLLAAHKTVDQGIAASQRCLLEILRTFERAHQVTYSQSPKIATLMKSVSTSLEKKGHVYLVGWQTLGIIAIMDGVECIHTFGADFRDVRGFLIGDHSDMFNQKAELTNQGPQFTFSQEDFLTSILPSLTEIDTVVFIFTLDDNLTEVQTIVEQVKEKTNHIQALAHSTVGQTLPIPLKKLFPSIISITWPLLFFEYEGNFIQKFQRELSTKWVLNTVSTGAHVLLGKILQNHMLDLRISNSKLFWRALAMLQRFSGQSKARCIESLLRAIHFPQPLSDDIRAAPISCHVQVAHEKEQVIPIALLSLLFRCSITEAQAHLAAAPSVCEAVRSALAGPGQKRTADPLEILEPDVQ
Summary of the method: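 A kinetic fluorescence read (Ex 525/Em 590 nm, every minute for 30 minutes) tracked resorufin from a G6PDH-diaphorase coupled GCK reaction. It contained 10 nM GST-GCK, 10 nM FLAG-GKRP, 5 mM glucose, 0.4 mM ATP in Hepes pH 7.6. Normalized to with/without-enzyme DMSO controls.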

[11] = target: T1, Hexokinase-4 (Homo sapiens) + Glucokinase regulatory protein (Homo sapiens); assay: qHTS assay for inhibitors of recombinant human GCK-GKRP interaction: ADP-Glo assay (AID 743206);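 also: plate controls were DMSO plus enzyme for no effect and no enzyme for full effect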
Summary of the method: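 GST-GCK and FLAG-GKRP (15 nM each in the dispensed mix, with 2 uM S6P) react with 0.4 mM ATP and 5 mM glucose (final) in Hepes pH 7.6 for 60 min at room temperature. ADP is measured by ADP-Glo luminescence.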

[12] = target: T1, Hexokinase-4 (Homo sapiens) + Glucokinase regulatory protein (Homo sapiens); assay: qHTS assay for inhibitors of recombinant human GCK-GKRP interaction: HTRF assay (AID 743207);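 also: 0% = DMSO with GCK present and -100% = DMSO wells lacking GCK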
Summary of the method: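 After 60 min equilibration at room temperature with anti-FLAG XL665 and anti-GST antibodies, FRET ratio (665/615 nm, excitation 320 nm) was read. Proteins: GST-GCK and FLAG-GKRP, each 5 nM, plus 2 uM S6P, pH 7.1 buffer; GCK-free wells define minimum signal.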

[13] = target: Arylsulfatase A (Homo sapiens) (UniProt P15289); assay: qHTS screen for enhancers of Arylsulfatase A (ASA1): LOPAC Validation Assay (AID 720538); settings: outcome: dose series up to 57.5 µM
Arylsulfatase A (Homo sapiens), sequence (P15289 whole entry, looked up): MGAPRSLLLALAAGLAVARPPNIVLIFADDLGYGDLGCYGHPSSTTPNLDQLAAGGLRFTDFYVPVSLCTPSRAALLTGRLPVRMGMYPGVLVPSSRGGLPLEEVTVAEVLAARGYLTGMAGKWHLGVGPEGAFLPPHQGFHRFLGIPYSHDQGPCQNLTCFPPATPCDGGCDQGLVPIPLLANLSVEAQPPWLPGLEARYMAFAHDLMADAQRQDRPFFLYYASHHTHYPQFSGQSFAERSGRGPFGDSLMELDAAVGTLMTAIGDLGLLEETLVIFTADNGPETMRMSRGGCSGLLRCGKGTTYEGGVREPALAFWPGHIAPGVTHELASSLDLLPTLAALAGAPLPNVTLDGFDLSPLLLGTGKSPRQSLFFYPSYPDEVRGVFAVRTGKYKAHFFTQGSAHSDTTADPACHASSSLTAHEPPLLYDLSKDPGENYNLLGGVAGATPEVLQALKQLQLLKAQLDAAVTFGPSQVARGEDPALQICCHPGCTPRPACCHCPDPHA
Summary of the method: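 Enhancer assay in patient-derived MLD fibroblasts carrying ASA-I179S: 48 h compound exposure at 37 C, then 14 h room-temperature pNCS turnover (0.5 mM final) in lysis buffer. Read by fluorescence at 525/598 nm after NaOH stop.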

[14] = qHTS assay for small molecule agonists of the antioxidant response element (ARE) signaling pathway measured by Nrf2-dependant transcriptional activity - cell viability counter screen (AID 720653; active = well fitted curve in the direction sought with a large enough effect in the repeat runs; an effect the other way counts as inactive or inconclusive; also: % is scaled to controls: 0 for no effect and ±100 for the full control effect); settings: ARE-bla HepG2 viability, CellTiter-Glo ATP luminescence, 16 h; hits give low values
Summary of the method: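 ARE-bla HepG2 cells treated with compounds for 16 h at 37C; this counter screen measures viability as intracellular ATP by CellTiter-Glo luminescence after 30 min at room temperature.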

[15] = target: Tumor necrosis factor (Homo sapiens) (UniProt P01375); assay: qHTS assay to identify small molecules that stimulate Tumor Necrosis Factor-alpha (TNF-alpha) secretion (AID 651757; active = well fitted curve in the direction sought with a large enough effect in the signal ratio; the % refers to the signal ratio; also: 0% is about no effect)
Tumor necrosis factor (Homo sapiens), sequence (P01375 whole entry, looked up): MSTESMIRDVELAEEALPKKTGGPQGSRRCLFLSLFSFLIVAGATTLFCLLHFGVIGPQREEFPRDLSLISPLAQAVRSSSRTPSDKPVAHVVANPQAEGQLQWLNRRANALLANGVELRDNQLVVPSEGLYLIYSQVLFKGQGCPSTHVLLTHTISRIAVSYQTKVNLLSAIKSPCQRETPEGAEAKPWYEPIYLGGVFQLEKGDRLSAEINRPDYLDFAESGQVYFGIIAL
Summary of the method: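 Read-out is HTRF, a TR-FRET sandwich of cryptate- and XL665-labeled anti-TNF-alpha antibodies detecting cytokine secreted by THP-1 cells. Cells had been incubated with test compounds at 37 C for 17 hrs beforehand.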

[16] = target: Nuclear receptor ROR-gamma (Homo sapiens) (UniProt P51449); assay: qHTS assay for small molecule antagonists of the retinoid-related orphan receptor gamma (ROR-gamma) signaling pathway (AID 651802);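 also: luciferase reporter luminescence driven by ROR response element; series mostly up to about 92 µM; % is scaled to controls: 0 for no effect and ±100 for the full control effect; nearly all actives have a fitted effect of over 60% in size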
Nuclear receptor ROR-gamma (Homo sapiens), sequence (P51449 whole entry, looked up): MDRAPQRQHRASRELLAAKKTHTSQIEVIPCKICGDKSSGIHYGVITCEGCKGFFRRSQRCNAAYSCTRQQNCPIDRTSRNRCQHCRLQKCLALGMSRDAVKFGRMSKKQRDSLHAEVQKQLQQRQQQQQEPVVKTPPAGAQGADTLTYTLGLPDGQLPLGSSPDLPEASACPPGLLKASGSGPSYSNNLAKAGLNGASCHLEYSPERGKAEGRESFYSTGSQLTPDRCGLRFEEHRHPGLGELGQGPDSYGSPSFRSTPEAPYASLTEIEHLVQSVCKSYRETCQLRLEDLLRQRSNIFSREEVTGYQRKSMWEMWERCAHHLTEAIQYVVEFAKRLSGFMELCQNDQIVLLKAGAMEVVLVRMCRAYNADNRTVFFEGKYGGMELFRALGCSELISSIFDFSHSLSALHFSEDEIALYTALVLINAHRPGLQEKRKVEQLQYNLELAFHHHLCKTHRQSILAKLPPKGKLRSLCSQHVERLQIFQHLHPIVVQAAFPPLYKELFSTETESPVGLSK
Summary of the method: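 CHO, TET-inducible ROR + RORE-LUC reporter, 1536-well qHTS. Compound pinned, doxycycline added, 16hr 37C/5% CO2. ONE-Glo, 30 min RT, luminescence; signal drop scored as antagonism.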

[17] = qHTS assay for small molecule disruptors of the mitochondrial membrane potential - 1 hr assay (AID 651754; calls by dose curve; also: % is scaled to controls: 0 for no effect and ±100 for the full control effect; nearly all actives have a fitted effect of over 35% in size)
Summary of the method: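 HepG2, 2,000 cells/well, overnight attachment; cpd or DMSO 1 hr, 37C/5% CO2; Mito-MPS dye 30 min, 37C; fluorescence monomer (490/535) and aggregate (540/590).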

[18] = qHTS assay for small molecule disruptors of the mitochondrial membrane potential - 5 hr assay (AID 651755; calls by dose curve; also: % is scaled to controls: 0 for no effect and ±100 for the full control effect; nearly all actives have a fitted effect of over 40% in size)
Summary of the method: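 HepG2 cells (2,000/well), attached overnight, exposed to compound 5 hr at 37C, then Mito-MPS dye 30 min. Fluorescence read for monomers (490/535 nm) and aggregates (540/590 nm).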

[19] = qHTS assay to identify small molecules that stimulate interleukin-8 (IL-8) secretion (AID 651758; active = well fitted activation curve with a large enough effect in the signal ratio; the % refers to the signal ratio; also: 0% is about no effect)
Summary of the method: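 THP-1 cells (2000/well) exposed to compound 16 h at 37 C; secreted IL-8 then detected by HTRF with cryptate- and XL665-labelled anti-IL-8 antibody pair after 1-3 h at room temperature.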

COc1cc2nccc(Oc3ccc(NC(=O)NC4CC4)c(Cl)c3)c2cc1C(N)=O
inactive: outcome [2]
active: Potency [1] 3.45 µM

Cn1cnc([N+](=O)[O-])c1Sc1ncnc2nc[nH]c12
inactive: activation [3] -1.21% and -0.92% | activation [4] -4.71% and -5.39% | max response [5] -2.81% and -2.18% | outcome [6] | outcome [7] | outcome [8] | outcome [9] | outcome [10] | outcome [11] | outcome [12]

CN(C)c1ccc(C2Nc3ccc4ccccc4c3C3=C2C(=O)CC(C)(C)C3)cc1Br (configuration not stated)
inactive: Potency [1] | outcome [2]

O=C1CCC(N2C(=O)c3ccccc3C2=O)C(=O)N1 (configuration not stated)
inactive: activation [3] -0.119% | activation [4] -0.0215% | max response [5] -0.602% | outcome [13] inactive; inhibitor; fitted 0.0301 uM | outcome [6] | outcome [7] | outcome [8] | max response [14] 1.28% | outcome [10] | outcome [11]

O=C1CCCC2=C1C(c1[nH]ncc1Cl)N=C(Nc1nc3ccccc3o1)N2 (configuration not stated)
inactive: Potency [1] | outcome [2]

NC(N)=NC(=O)c1nc(Cl)c(N)nc1N
inactive: activation [3] -0.363% | outcome [15] | activation [4] 6.31% | max response [5] -5.82% | outcome [16] | Potency [1] | outcome [2] | outcome [6] | outcome [7] | outcome [8] | outcome [9] | max response [14] -15% | outcome [10] | outcome [11]

Cc1cc2c(C(C)C)c(O)c(O)c(C=O)c2c(O)c1-c1c(C)cc2c(C(C)C)c(O)c(O)c(C=O)c2c1O
inactive: activation [4] -3.15% | outcome [2] | outcome [6] | outcome [10]

NS(=O)(=O)c1cc2c(cc1Cl)NC=NS2(=O)=O
inactive: activation [3] -0.0978% | outcome [17] | outcome [18] | outcome [19] | activation [4] -1.42% | max response [5] -1.54% | outcome [16] | outcome [6] | outcome [7] | outcome [8] | outcome [9] | max response [14] -14.4% | outcome [10] | outcome [11]

COc1ccc2nc(S(=O)Cc3ncc(C)c(OC)c3C)[nH]c2c1 (configuration not stated)
inactive: activation [3] -0.714% | max response [5] 6.65% | Potency [1] | outcome [2] | max response [14] 1.66%

CCOc1cc(C(=O)Nc2ccc(Cl)c(-c3nc4ccccc4[nH]3)c2)cc(OCC)c1OCC
inactive: Potency [1] | outcome [2]

Cc1cc([C@@H](C)Nc2ccccc2C(=O)O)c2nc(N3CCOCC3)cc(=O)n2c1
inactive: Potency [1] | outcome [2]
